Measurements taken from PubChem BioAssay (NCI).
About 83,000 compounds went through this panel and 20% of them were active in at least one assay; those are over-represented in the sample as a whole.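 In brief: 96-well plates, 48 h treatment, single concentration, percent growth endpoint.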 Values without a mark were called inactive. Calls of active or inactive are those of the source. Rule for the calls: active = growth percent below 10; inactive = the rest.

How the values were obtained:
Test in all cases: NCI-60 one-dose screen, 48 h (100 = growth as untreated, 0 = no growth, -100 = all killed)
Conditions in all cases: 10 µM unless noted
NCI-H23 lung = system: NCI-H23 lung
NCI-H226 lung = system: NCI-H226 lung
NCI-H322M lung = system: NCI-H322M lung
HOP-62 NSCLC = system: HOP-62 NSCLC
NCI-H460 lung = system: NCI-H460 lung
HOP-92 NSCLC = system: HOP-92 NSCLC
NCI-H522 lung = system: NCI-H522 lung
A549/ATCC NSCLC = system: A549/ATCC NSCLC
786-0 renal = system: 786-0 renal
COLO 205 colon = system: COLO 205 colon
DU-145 prostate = system: DU-145 prostate
K-562 leukemia = system: K-562 leukemia
MALME-3M melanoma = system: MALME-3M melanoma
MDA-MB-231 breast = system: MDA-MB-231 breast
RXF 393 renal = system: RXF 393 renal
SF-268 CNS = system: SF-268 CNS
SF-295 CNS = system: SF-295 CNS
SF-539 CNS = system: SF-539 CNS
UACC-257 melanoma = system: UACC-257 melanoma
M14 melanoma = system: M14 melanoma

SMILES	growth (NCI-H23 lung)	growth (NCI-H226 lung)	growth (NCI-H322M lung)	growth (HOP-62 NSCLC)	growth (NCI-H460 lung)	growth (HOP-92 NSCLC)	growth (NCI-H522 lung)	growth (A549/ATCC NSCLC)	growth (786-0 renal)	growth (COLO 205 colon)	growth (DU-145 prostate)	growth (K-562 leukemia)	growth (MALME-3M melanoma)	growth (MDA-MB-231 breast)	growth (RXF 393 renal)	growth (SF-268 CNS)	growth (SF-295 CNS)	growth (SF-539 CNS)	growth (UACC-257 melanoma)	growth (M14 melanoma)
Cc1cc(N(CCCl)CCCl)ccc1C=Nc1ccccc1-c1ccccc1	60.8%	-38.8% (active)	101%	54.6%	16.4%	84.4%	99.5%	59.6%	52.1%	86.1%	61.2%	85%	77.1%	94.4%	45.5%	62.8%	27.2%	61.7%	55.3%	75.8%
Cc1ccc2c(C(C[N+](=O)[O-])c3cccs3)c(-c3ccccc3)[nH]c2c1 (stereo not given)	38.4%	46.4%	54.7%	26.2%	11.3%	25.5%	-3.71% (active)	28.8%	38.6%	6.75% (active)	28.1%	10.8%	50.9%	44.1%	13.8%	37.7%	7.69% (active)	6.62% (active)	30%	19.4%
C=C(C)[C@@]12OC3(/C=C/C=C/CCCCC)O[C@@H]1[C@@H]1[C@@H]4O[C@]4(CO)[C@@H](O)[C@]4(O)C(=O)C(C)=C[C@H]4[C@@]1(O3)[C@H](C)[C@H]2OC(=O)c1ccccc1	46.3%	79.2%	76.6%	22.5%	22.1%	35.1%	78.8%	32.8%	45.8%	4.17% (active)	38.4%	24.9%	88.3%	52%	71%	40.7%	39.6%	63.8%	97%	36.3%
CCOC(=O)[C@@H](C)C[C@H](Cc1ccccc1)NC(=O)c1csc([C@@H](C[C@H](C(C)C)N(C)C(=O)[C@@H](NC(=O)[C@H]2C[C@H](O)CCN2C)C(C)C)OC(C)=O)n1	30.7%	-29.5% (active)	43.3%	10.7%	5.02% (active)	26.3%	-39% (active)	13.5%	11.2%	-61.4% (active)	0.421% (active)	6.81% (active)	35.1%	14.5%	42.1%	24.6%	-6.17% (active)	-18.5% (active)	58.5%	-13% (active)
CC(=O)OC1C(OC/C2=C/C3[C@@H](C(C)C)CC=C(C)[C@@H]3CC(OC(=O)/C=C/c3cn(C)cn3)[C@]3(C)C=C[C@@]2(O)O3)OCC(O)C1O (stereo not given in full)	18.2%	63.5%	17.4%	8.78% (active)	9.03% (active)	35.3%	0.4% (active)	27.9%	15.9%	-24.9% (active)	-10.2% (active)	15.7%	48.4%	41.8%	-20.6% (active)	45.1%	-3.4% (active)	11.9%	60.7%	-35.7% (active)
COC(=O)[C@H](Cc1ccccc1)NC(=O)c1csc([C@@H](C[C@H](C(C)C)N(C)C(=O)[C@@H](NC(=O)[C@H]2CCCCN2C)C2CC2)OC(C)=O)n1	23.9%	27.7%	46.1%	-2.57% (active)	1.93% (active)	-3.94% (active)	-28.7% (active)	14.2%	11.7%	-66.6% (active)	6.13% (active)	3.82% (active)	67.8%	-1.7% (active)	75.8%	19.2%	3.79% (active)	-14.4% (active)	54.2%	-5.77% (active)
C=C1C[C@](OC)([C@H](O)C(=O)N[C@@H](OC)[C@@H]2C[C@@H](O)C(C)(C)[C@@H](C[C@@H](COC)OC)O2)O[C@H](C)[C@@H]1C	-27.7% (active)	-75.5% (active)	-21% (active)	-35.4% (active)	-41.4% (active)	-65.1% (active)	-55.1% (active)	-49.1% (active)	-61.9% (active)	-15.6% (active)	-49.9% (active)	-50.1% (active)	-71.1% (active)	-55.7% (active)	-92.7% (active)	-32.4% (active)	-51.4% (active)	-65.9% (active)	-53.4% (active)	-54.6% (active)
COc1cc(/C=C/[N+](=O)[O-])c([N+](=O)[O-])cc1OC	79.6%	16.1%	110%	81.1%	76.1%	94.2%	-89.9% (active)	78%	-30.7% (active)	-52.7% (active)	38.6%	10.9%	11.7%	-12.1% (active)	-92.9% (active)	48.3%	107%	-32.4% (active)	65.7%	7.35% (active)
CC(=O)Nc1nc2c(s1)CC[C@@]1(C)C2=CC[C@H]2[C@@H]3CC[C@H](O)[C@@]3(C)CC[C@@H]21	73.3%	89.9%	79.8%	67.1%	27.3%	84.7%	51.6%	56%	35.7%	72.2%	81.7%	17.5%	56.9%	81.5%	23.5%	73.4%	36.4%	8.5% (active)	82%	36%
Clc1cc(N2CC2)nc(N2CC2)n1	56%	81.4%	103%	63.9%	23.6%	68.4%	67.2%	62.3%	76.1%	81.3%	52.5%	69%	89.7%	88.1%	78%	59.3%	40.7%	43.8%	76.7%	57.4%
CCCCCSC1C2C(=O)C(Br)=CC13CCNc1c(O)c4c5c(c13)=[N+]2CCC=5C=N4 (stereo not given)	-17.1% (active)	-5.15% (active)	2.94% (active)	-73.2% (active)	-33.7% (active)	-56.1% (active)	-64.4% (active)	-52.1% (active)	-50.3% (active)	-76.5% (active)	-100% (active)	-32% (active)	-99.5% (active)	-7.12% (active)	-28.5% (active)	-51.7% (active)	20.9%	-79.6% (active)	-79.6% (active)	-92.6% (active)
COC(=O)[C@H](Cc1ccccc1)NNC(=O)c1csc([C@@H](C[C@H](C(C)C)N(C)C(=O)[C@@H](NC(=O)[C@H]2CCCCN2C)C2CC2)OC(C)=O)n1	29.2%	36.5%	46.7%	8.12% (active)	3.02% (active)	3.84% (active)	-19.2% (active)	15.3%	11.9%	-60.3% (active)	6.55% (active)	1.75% (active)	71%	3.27% (active)	76.4%	22.5%	-5.26% (active)	-15.4% (active)	58%	2.43% (active)
COc1cc([C@@H]2c3cc4c(cc3[C@H](OC(C)=O)[C@H]3COC(=O)[C@H]23)OCO4)cc(OC)c1OC	25%	76.4%	42.7%	37.8%	9.09% (active)	32.8%	-4.13% (active)	19.5%	20.5%	-27.9% (active)	1.84% (active)	9.74% (active)	68.9%	23.7%	54.9%	37%	10.6%	-11% (active)	75.9%	6.87% (active)
CC(=O)OC1CCC2C3CCC4=C/C(=N/OC(=O)c5ccc(N(CCCl)CCCl)cc5)CCC4(C)C3CC(C)C12 (stereo not given)	69.7%	94%	91.7%	78.6%	-4.94% (active)	92.5%	79.2%	56.6%	87%	83.7%	79.6%	18.2%	76.3%	78.5%	67.9%	62.9%	81.5%	75.6%	105%	89.6%
COP(=O)(OC)C(O)c1ccc(Cl)cc1 (stereo not given)	98.8%	102%	84.2%	104%	103%	98.1%	89.1%	98.3%	101%	102%	97.9%	117%	101%	123%	108%	94.6%	100%	103%	99.7%	96.4%
